Laboratory results from PubChem BioAssay AID1159580 (chemical genetic matrix, 2015).
The whole screen tested about 5,500 compounds, of which about 2,000 (36%) were called active. Inconclusive results (about 18%) are left out. No stated cut-off is given here; in the data, active means normalized growth mostly below about 0.91 (no sharp cut-off); inconclusive means no clear call, values can overlap the other calls; inactive means mostly above about 0.92. The list shows a part of the results.

Test: chemical genetic growth profiling, strain panel (AID 1159580);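 further: tested at 20 µM; growth read once vehicle control cultures reached saturation at 30 °C; 1 = growth at the plate median or of vehicle wells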
Conditions: growth OD

Measured: normalized growth

O=C1O[C@@H](CO)[C@H](O)[C@@H](O)[C@@H]1O
inactive: S. cerevisiae deletion strains, locus YJR066W, strain TOR1, stronger effect = lower value 0.965 | S. cerevisiae deletion strains, locus YKL009W, strain mrt4, stronger effect = lower value 1.02 | S. cerevisiae deletion strains, locus YKL068W, stronger effect = lower value 0.999 | S. cerevisiae deletion strains, locus YKL085W, strain MDH1 (second series), stronger effect = lower value 0.998 | S. cerevisiae deletion strains, locus YKL085W, strain MDH1, stronger effect = lower value 0.998 | S. cerevisiae deletion strains, locus YKL160W, strain elf1, stronger effect = lower value 1.02 | S. cerevisiae deletion strains, locus YKL190W, strain CNB1, stronger effect = lower value 0.999 | S. cerevisiae deletion strains, locus YKR001C, strain vps1, stronger effect = lower value 0.985 | S. cerevisiae deletion strains, locus YKR026C, strain gcn3, stronger effect = lower value 1.01 | S. cerevisiae deletion strains, locus YKR091W, strain srl3, stronger effect = lower value 1.01 | S. cerevisiae deletion strains, locus YLL001W, strain dnm1, stronger effect = lower value 1.01 | S. cerevisiae deletion strains, locus YLL026W, stronger effect = lower value 1.02 | S. cerevisiae deletion strains, locus YLL041C, strain sdh2, stronger effect = lower value 1.02 | S. cerevisiae deletion strains, locus YLR027C, strain aat2, stronger effect = lower value 1.02 | S. cerevisiae deletion strains, locus YLR039C, strain RIC1, stronger effect = lower value 1.03 | S. cerevisiae deletion strains, locus YLR058C, strain SHM2, stronger effect = lower value 1.01 | S. cerevisiae deletion strains, locus YLR102C, strain apc9, stronger effect = lower value 1.01 | S. cerevisiae deletion strains, locus YLR113W, strain HOG1, stronger effect = lower value 0.963 | S. cerevisiae deletion strains, locus YLR221C, strain rsa3, stronger effect = lower value 1.01 | S. cerevisiae deletion strains, locus YLR258W, strain gsy2, stronger effect = lower value 1.04 | S. cerevisiae deletion strains, locus YLR262C, strain YPT6 (second series), stronger effect = lower value 1 | S. cerevisiae deletion strains, locus YLR262C, strain YPT6, stronger effect = lower value 1.08 | S. cerevisiae deletion strains, locus YLR268W, strain sec22, stronger effect = lower value 1.01 | S. cerevisiae deletion strains, locus YLR320W, strain mms22, stronger effect = lower value 1.02 | S. cerevisiae deletion strains, locus YLR330W, strain CHS5, stronger effect = lower value 1.01 | S. cerevisiae deletion strains, locus YLR342W, strain FKS1 (second series), stronger effect = lower value 1.04 | S. cerevisiae deletion strains, locus YLR342W, strain FKS1, stronger effect = lower value 1.03 | S. cerevisiae deletion strains, locus YLR357W, strain rsc2, stronger effect = lower value 1.01 | S. cerevisiae deletion strains, locus YLR370C, strain arc18, stronger effect = lower value 1.03 | S. cerevisiae deletion strains, locus YLR371W, strain rom2, stronger effect = lower value 1.01 | S. cerevisiae deletion strains, locus YLR384C, strain iki3, stronger effect = lower value 1.01 | S. cerevisiae deletion strains, locus YLR418C, strain cdc73, stronger effect = lower value 1.04 | S. cerevisiae deletion strains, locus YML016C, strain PPZ1, stronger effect = lower value 1.01 | S. cerevisiae deletion strains, locus YML032C, strain rad52, stronger effect = lower value 0.991 | S. cerevisiae deletion strains, locus YML120C, strain ndi1, stronger effect = lower value 1.01 | S. cerevisiae deletion strains, locus YML124C, strain tub3, stronger effect = lower value 1 | S. cerevisiae deletion strains, locus YMR058W, strain fet3, stronger effect = lower value 1.03 | S. cerevisiae deletion strains, locus YMR078C, strain ctf18, stronger effect = lower value 1 | S. cerevisiae deletion strains, locus YMR125W, strain sto1, stronger effect = lower value 1.02 | S. cerevisiae deletion strains, locus YMR129W, stronger effect = lower value 1.02 | S. cerevisiae deletion strains, locus YMR205C, strain PFK2, stronger effect = lower value 1.04 | S. cerevisiae deletion strains, locus YMR223W, strain ubp8, stronger effect = lower value 1.04 | S. cerevisiae deletion strains, locus YMR231W, strain pep5, stronger effect = lower value 1.02 | S. cerevisiae deletion strains, locus YMR307W, strain GAS1, stronger effect = lower value 1.05 | S. cerevisiae deletion strains, locus YNL067W, strain RPL9B, stronger effect = lower value 0.994 | S. cerevisiae deletion strains, locus YNL071W, strain lat1, stronger effect = lower value 1.02 | S. cerevisiae deletion strains, locus YNL128W, strain TEP1, stronger effect = lower value 1.02 | S. cerevisiae deletion strains, locus YNL183C, strain NPR1, stronger effect = lower value 0.944 | S. cerevisiae deletion strains, locus YNL209W, strain ssb2, stronger effect = lower value 1.03 | S. cerevisiae deletion strains, locus YNL233W, strain BNI4, stronger effect = lower value 1 | S. cerevisiae deletion strains, locus YNL248C, strain rpa49, stronger effect = lower value 1.06 | S. cerevisiae deletion strains, locus YNL250W, strain rad50, stronger effect = lower value 1.05 | S. cerevisiae deletion strains, locus YNL271C, strain bni1, stronger effect = lower value 0.993 | S. cerevisiae deletion strains, locus YNL298W, strain CLA4, stronger effect = lower value 1.01 | S. cerevisiae deletion strains, locus YNL307C, strain MCK1, stronger effect = lower value 1 | S. cerevisiae deletion strains, locus YNL322C, strain KRE1 (second series), stronger effect = lower value 1 | S. cerevisiae deletion strains, locus YNR049C, strain mso1, stronger effect = lower value 1.02 | S. cerevisiae deletion strains, locus YNR052C, strain pop2, stronger effect = lower value 1.01 | S. cerevisiae deletion strains, locus YOL006C, strain TOP1, stronger effect = lower value 0.992 | S. cerevisiae deletion strains, locus YOL012C, strain htz1 0.898 | S. cerevisiae deletion strains, locus YOL147C, strain pex11, stronger effect = lower value 1 | S. cerevisiae deletion strains, locus YOR001W, strain rrp6, stronger effect = lower value 1.01 | S. cerevisiae deletion strains, locus YOR061W, strain CKA2, stronger effect = lower value 1 | S. cerevisiae deletion strains, locus YOR069W, strain VPS5, stronger effect = lower value 1.01 | S. cerevisiae deletion strains, locus YOR070C, strain gyp1, stronger effect = lower value 1.03 | S. cerevisiae deletion strains, locus YOR080W, strain dia2, stronger effect = lower value 1.01 | S. cerevisiae deletion strains, locus YOR083W, strain WHI5, stronger effect = lower value 0.994 | S. cerevisiae deletion strains, locus YOR106W, strain vam3, stronger effect = lower value 1.01 | S. cerevisiae deletion strains, locus YOR136W, strain idh2, stronger effect = lower value 0.99 | S. cerevisiae deletion strains, locus YOR144C, strain elg1, stronger effect = lower value 1.01 | S. cerevisiae deletion strains, locus YOR184W, strain ser1, stronger effect = lower value 1 | S. cerevisiae deletion strains, locus YOR231W, strain MKK1, stronger effect = lower value 0.968 | S. cerevisiae deletion strains, locus YOR265W, strain rbl2, stronger effect = lower value 1.02 | S. cerevisiae deletion strains, locus YOR270C, strain vph1, stronger effect = lower value 1.06 | S. cerevisiae deletion strains, locus YOR290C, strain snf2, stronger effect = lower value 1.04 | S. cerevisiae deletion strains, locus YOR316C, strain cot1, stronger effect = lower value 1.01 | S. cerevisiae deletion strains, locus YPL051W, strain arl3, stronger effect = lower value 1 | S. cerevisiae deletion strains, locus YPL055C, strain LGE1, stronger effect = lower value 0.958 | S. cerevisiae deletion strains, locus YPL078C, strain atp4, stronger effect = lower value 1.03 | S. cerevisiae deletion strains, locus YPL106C, strain sse1, stronger effect = lower value 1.04 | S. cerevisiae deletion strains, locus YPL240C, strain hsp82, stronger effect = lower value 1.01 | S. cerevisiae deletion strains, locus YPL241C, strain CIN2, stronger effect = lower value 1 | S. cerevisiae deletion strains, locus YPL256C, strain CLN2, stronger effect = lower value 0.953 | S. cerevisiae deletion strains, locus YPR119W, strain clb2, stronger effect = lower value 1 | S. cerevisiae deletion strains, locus YPR141C, strain kar3, stronger effect = lower value 0.989 | S. cerevisiae deletion strains, locus YPR163C, strain tif3, stronger effect = lower value 1 | S. cerevisiae deletion strains, locus YPR167C, strain met16, stronger effect = lower value 1.01 | S. cerevisiae deletion strains, strain wtn01, stronger effect = lower value 0.997 | S. cerevisiae strains, strain wild type, stronger effect = lower value 1
